The target in assay [1] is Rap guanine nucleotide exchange factor 3 (Homo sapiens) (UniProt O95398). The experiment in a line: Confirmatory qHTS for agonist of cAMP-regulated guanine nucleotide exchange factor 3 (EPAC1) (AID 1645881).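 Note: EPAC1 catalysed release of BODIPY-GDP from Rap1B seen as fluorescence loss; 100% = effect of cAMP agonist control; nearly all actives have a fitted effect of over 75% in size.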
The target of assay [2] is Rap guanine nucleotide exchange factor 4 (Homo sapiens) (UniProt Q8WZA2). As to the kind of experiment: Confirmatory qHTS for agonist of cAMP-regulated guanine nucleotide exchange factor 4 (EPAC2) (AID 1645884).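 Note: nucleotide exchange releases bodipy-GDP from Rap1 and this lowers its fluorescence; % is set by controls: 0 for no effect and ±100 for the full control effect; nearly all actives have a fitted effect of over 65% in size.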 A general note: qHTS replaces the single test concentration by a dilution series.
The target is the same in assay [3]. The experiment in a line: Confirmatory qHTS for antagonist of cAMP-regulated guanine nucleotide exchange factor 4 (EPAC2) (AID 1645885). For activity change, negative = inhibition: % is set by controls: 0 for no effect and ±100 for the full control effect. Note: nearly all actives have a fitted effect of over 25% in size. Note: potency is the fitted concentration of half-maximal effect.
The target of assay [4] is Rap guanine nucleotide exchange factor 3 (Homo sapiens) (UniProt O95398). The experiment in a line: Counterscreen qHTS for antagonist of cAMP-regulated guanine nucleotide exchange factor 3 (EPAC1) (AID 1645888).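 Note: fluorescence loss as bound BODIPY-GDP is released from Rap1B; % of control where 0% means no effect.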 The essentials:
(§1)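 Measured: fluorescence of BODIPY-GDP bound to Rap1B, which falls as exchange proceeds. Conditions include 50 uM competing GDP, 5 and 30 min reads, and a later cAMP challenge for antagonist detection.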
Background: The purpose of a counterscreen is to sort out artefacts and off-target activity.

Assay [5] has the same target. The experiment in a line: Counterscreen qHTS for agonist of cAMP-regulated guanine nucleotide exchange factor 3 (EPAC1) (AID 1645889). For activation: % of control where 0% means no effect. Note: nearly all actives have a fitted effect of over 40% in size. Note: potency is the fitted concentration of half-maximal effect. The essentials: as §1

Each structure is given as a SMILES string. Records with an inconclusive call do not appear. A number with no mark means an inactive call. Active and inactive are the calls of the source. Calls come from the whole dose curve; as a rule, active = well fitted curve in the direction sought with a large enough effect; inconclusive = small, poorly fitted or top-dose-only effect, or another doubt; inactive = no such curve, though single readings can be large; an effect the other way counts as inactive or inconclusive.

For 22 compounds, Potency, activation and activity change, negative = inhibition results are on record in PubChem BioAssay (NCATS).

Chain of Rap guanine nucleotide exchange factor 4 (Homo sapiens) (Q8WZA2 whole entry, looked up): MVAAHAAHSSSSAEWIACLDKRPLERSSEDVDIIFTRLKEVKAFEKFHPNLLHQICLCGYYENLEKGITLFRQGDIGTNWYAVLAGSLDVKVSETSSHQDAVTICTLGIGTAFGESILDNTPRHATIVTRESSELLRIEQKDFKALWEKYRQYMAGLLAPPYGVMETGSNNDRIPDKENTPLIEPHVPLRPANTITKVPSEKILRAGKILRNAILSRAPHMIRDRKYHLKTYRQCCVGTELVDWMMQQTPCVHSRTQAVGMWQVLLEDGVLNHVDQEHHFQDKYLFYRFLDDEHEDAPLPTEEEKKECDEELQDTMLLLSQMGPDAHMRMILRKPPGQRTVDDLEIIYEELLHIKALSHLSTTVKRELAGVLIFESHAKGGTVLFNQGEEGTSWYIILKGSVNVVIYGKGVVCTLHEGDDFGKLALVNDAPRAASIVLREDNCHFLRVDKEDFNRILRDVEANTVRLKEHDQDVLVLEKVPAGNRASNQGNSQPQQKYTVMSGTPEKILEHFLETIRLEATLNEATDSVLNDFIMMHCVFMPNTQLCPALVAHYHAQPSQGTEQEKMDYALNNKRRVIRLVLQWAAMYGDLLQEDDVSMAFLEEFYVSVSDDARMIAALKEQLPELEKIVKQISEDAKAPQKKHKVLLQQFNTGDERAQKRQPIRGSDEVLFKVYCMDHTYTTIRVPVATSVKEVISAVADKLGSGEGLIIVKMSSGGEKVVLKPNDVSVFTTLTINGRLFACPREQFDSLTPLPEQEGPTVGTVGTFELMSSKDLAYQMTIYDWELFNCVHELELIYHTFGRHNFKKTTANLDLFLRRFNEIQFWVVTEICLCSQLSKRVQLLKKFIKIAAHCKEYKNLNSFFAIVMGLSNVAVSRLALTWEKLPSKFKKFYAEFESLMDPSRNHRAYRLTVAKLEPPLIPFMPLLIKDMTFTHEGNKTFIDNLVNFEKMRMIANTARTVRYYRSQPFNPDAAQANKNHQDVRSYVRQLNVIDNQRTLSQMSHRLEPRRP
Chain of Rap guanine nucleotide exchange factor 3 (Homo sapiens) (O95398 whole entry, looked up): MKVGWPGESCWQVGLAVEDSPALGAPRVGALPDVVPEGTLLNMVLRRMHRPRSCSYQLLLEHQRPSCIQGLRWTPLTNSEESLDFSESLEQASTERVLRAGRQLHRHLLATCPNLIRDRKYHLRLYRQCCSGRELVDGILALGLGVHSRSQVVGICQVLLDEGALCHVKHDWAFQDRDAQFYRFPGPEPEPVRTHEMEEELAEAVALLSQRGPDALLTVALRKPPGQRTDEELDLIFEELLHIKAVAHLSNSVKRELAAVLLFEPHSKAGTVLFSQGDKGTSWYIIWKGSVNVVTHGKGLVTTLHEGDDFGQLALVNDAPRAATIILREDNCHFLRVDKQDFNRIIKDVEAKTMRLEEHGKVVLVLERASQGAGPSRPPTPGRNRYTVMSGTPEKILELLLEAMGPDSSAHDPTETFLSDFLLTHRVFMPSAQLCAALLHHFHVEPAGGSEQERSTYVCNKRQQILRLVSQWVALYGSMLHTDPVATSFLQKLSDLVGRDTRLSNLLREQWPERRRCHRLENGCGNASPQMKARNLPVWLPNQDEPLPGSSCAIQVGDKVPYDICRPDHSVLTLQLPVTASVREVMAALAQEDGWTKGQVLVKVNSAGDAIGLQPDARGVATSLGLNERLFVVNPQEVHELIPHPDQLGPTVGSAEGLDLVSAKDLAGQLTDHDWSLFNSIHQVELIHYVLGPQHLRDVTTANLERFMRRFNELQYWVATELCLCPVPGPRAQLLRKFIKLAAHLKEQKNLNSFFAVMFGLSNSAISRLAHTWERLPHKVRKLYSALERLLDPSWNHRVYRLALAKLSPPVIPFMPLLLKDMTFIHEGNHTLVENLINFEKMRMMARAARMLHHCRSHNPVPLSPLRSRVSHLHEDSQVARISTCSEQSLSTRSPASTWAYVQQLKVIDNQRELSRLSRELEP

Regarding `O=c1ccc(-c2ccccc2)nn1Cc1ccc(F)cc1Cl`, the Potency entry in assay [1], in assay [2], in assay [3], in assay [4] and in assay [5] was “inactive” in each case.

For the compound `CCCCN1C(=O)C(NC(=O)c2ccc(C(C)(C)C)cc2)(C(F)(F)F)C(C(=O)OC)=C1C` (configuration not stated), the Potency entry in assay [1], in assay [2], in assay [3], in assay [4] and in assay [5] was “inactive” in each case.

Consider `O=S(=O)(Nc1cc(Sc2ncn[nH]2)c(O)c2ccccc12)c1ccccc1`, for which the Potency result in assay [1] and in assay [3] was “inactive” each time. Besides, the activation in assay [2] was 4.4% [at 17.1 µM, percent relative to cAMP agonist control]. Also, the activity change, negative = inhibition in assay [4] was 3.32% [at 30.8 µM].

Take `CCc1ccc(N=Nc2ccc(O)c3[nH]cnc23)cc1`: the Potency result in assay [1], in assay [2], in assay [3], in assay [4] and in assay [5] was “inactive” each time.

On to `CCc1nnc(NS(=O)(=O)c2ccc(N/C=C\C(=O)c3ccc4ccccc4c3)cc2)s1`, for which the Potency entry in assay [1] and in assay [3] was “inactive” throughout. Also, the activation in assay [2] was 1.49% [at 17.1 µM, percent relative to cAMP agonist control]; in assay [5], 3.82% [at 30.8 µM]. The activity change, negative = inhibition in assay [4] was -10.2% [at 30.8 µM].

On to `O=C(Nc1ccc(-c2nnc(-c3ccco3)o2)cc1)C(c1ccccc1)c1ccccc1`, for which the Potency entry in assay [1], in assay [2], in assay [3], in assay [4] and in assay [5] was “inactive” in each case.

Turning to `O=C(Nc1ccc(Br)cc1C(=O)O)c1ccc2c(c1)C(=O)N(Cc1ccccc1)C2=O`, the Potency result in assay [1], in assay [2], in assay [3], in assay [4] and in assay [5] was “inactive” each time.

With `CCOc1cc(/C=N/NC(=O)CSc2nncn2C)ccc1OC(=O)c1ccc(Cl)cc1`, the Potency entry in assay [1] and in assay [3] was “inactive” in each case. Moreover, the activation was 6.27% [at 17.1 µM, percent relative to cAMP agonist control] in assay [2] and 9.31% [at 30.8 µM] in assay [5]. Moreover, the activity change, negative = inhibition in assay [4] is 0.431% [at 30.8 µM].

Regarding `Cc1[nH]n(-c2ccccc2)c(=O)c1C=Nc1ccc(S(=O)(=O)N=C(N)N)cc1`, the Potency entry in assay [1], in assay [2], in assay [3] and in assay [4] was “inactive” in each case.

On to `Cc1nnc(Sc2cc(NCCCO)c([N+](=O)[O-])c3nonc23)s1`, for which the Potency result in assay [1] and in assay [3] was “inactive” throughout. In assay [2], the activation is 3.11% [at 17.1 µM, percent relative to cAMP agonist control]. In addition, in assay [4], the activity change, negative = inhibition is 1.69% [at 30.8 µM]. In addition, in assay [5], the Potency is 8.91 µM (active).

For `CS(=O)(=O)N1CCN(c2ccc([N+](=O)[O-])c(NCc3ccc(Cl)cc3)c2)CC1`, the Potency result in assay [1] and in assay [3] was “inactive” in each case. Further, the activation in assay [2] was -0.717% [at 17.1 µM, percent relative to cAMP agonist control]; in assay [5], 12% [at 30.8 µM]. Further, the activity change, negative = inhibition in assay [4] was -6.75% [at 30.8 µM].

As for `CCC(CC)c1nnc(NC(=O)CSCc2c(C)noc2C)s1`, the Potency result in assay [1], in assay [2], in assay [3], in assay [4] and in assay [5] was “inactive” throughout.

For the compound `CCOC(=O)C(C)n1nc(-c2ccccc2)c2ccccc2c1=O` (configuration not stated), the Potency result in assay [1], in assay [2], in assay [3], in assay [4] and in assay [5] was “inactive” in each case.

Turning to `Cc1ccc(C)c(S(=O)(=O)N2CCN(C(=O)CCNC(=O)c3ccc(Br)cc3)CC2)c1`, the Potency entry in assay [1], in assay [2], in assay [3], in assay [4] and in assay [5] was “inactive” each time.

On to `COC(=O)c1ccc(-c2ccc(/C=N/N3C(=O)C4C5C=CC(C6CC56)C4C3=O)o2)cc1` (configuration not stated), for which the Potency entry in assay [1] and in assay [3] was “inactive” in each case. Also, the activation in assay [2] was 1.41% [at 17.1 µM, percent relative to cAMP agonist control]; in assay [5], 7.8% [at 30.8 µM]. The activity change, negative = inhibition in assay [4] is -3.98% [at 30.8 µM].

Turning to `N#C/C(=C\c1ccc(OCc2ccc(C(=O)O)cc2)cc1)C(=O)N1CCOCC1`, the Potency result in assay [1], in assay [2], in assay [4] and in assay [5] was “inactive” each time. Further, the Potency in assay [3] was 21.3 µM (active).

`C[C@H]1CN([C@@H](C)CO)S(=O)(=O)c2ccc(Br)cc2O[C@@H]1CN(C)Cc1cccc(F)c1`: the Potency entry in assay [1] and in assay [3] was “inactive” each time. For the same compound, the activation in assay [2] is 15% [at 17.1 µM, percent relative to cAMP agonist control]. Further, the activity change, negative = inhibition in assay [4] is -8.18% [at 30.8 µM].

As to `CCCn1nc([N+](=O)[O-])c(C(C#N)c2nc3ccccc3o2)c(Cl)c1=O` (configuration not stated), the Potency entry in assay [1], in assay [2], in assay [4] and in assay [5] was “inactive” in each case. Also, the Potency in assay [3] was 37.9 µM (active).

For the compound `COc1cc(OC)cc(-c2cc3ccc(OC)cc3cn2)c1`, the Potency result in assay [1], in assay [2], in assay [4] and in assay [5] was “inactive” each time. For the same compound, the Potency in assay [3] was 30.1 µM (active).

On to `COc1ccc(/C=C2/SC(=O)N(CCC(=O)Nc3ccc(S(=O)(=O)Nc4nccs4)cc3)C2=O)cc1`, for which the Potency result in assay [1], in assay [2], in assay [3], in assay [4] and in assay [5] was “inactive” in each case.

Take `CC(Oc1ccc(Cl)cc1Cl)C(=O)NC1=NN(c2ccccc2)C(=O)C1` (configuration not stated): the Potency entry in assay [1], in assay [2], in assay [3], in assay [4] and in assay [5] was “inactive” in each case.

As for `O=C(O)c1cccc(N2C(=O)c3cc([N+](=O)[O-])cc4cc([N+](=O)[O-])cc(c34)C2=O)c1`, the Potency result in assay [1], in assay [2], in assay [4] and in assay [5] was “inactive” in each case. Further, the Potency in assay [3] was 37.9 µM (active).
